High-throughput results deposited in PubChem BioAssay by Sanford-Burnham Center for Chemical Genomics.
Shown are actives, neighbours in structure and some others; about 4.1% of the full set was active somewhere.
tim10-1 inh – tim10-1 yeast growth inhibition; inhibition, % at 20 µM; S. cerevisiae tim10-1 ts strain growth, BacTiter-Glo, 24 h; 330,000 tested, 2.2% active;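 active means inhibition of at least 40%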;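 further: mutant grown at 25 °C; 0% = DMSO wells with yeast and 100% = wells holding no yeast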
TIM10 inh – growth inhibitors of TIM10 yeast strain; inhibition, % at 10 µM; S. cerevisiae TIM10 strain growth, BacTiter-Glo luminescence, 24 h; AID 463195; 330,000 tested, 1.4% active;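 active means inhibition of 40% or more at the single tested concentration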;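 further: wild-type TIM10 isogenic control strain grown at permissive 25 °C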
tim23-1 inh – inhibits growth of tim23-1 mutant yeast | S. cerevisiae tim23-1 growth, BacTiter-Glo luminescence, 24 h | inhibition, % at 20 µM | 330,000 tested, 1.3% active | AID 463212;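 active means growth inhibition of the mutant yeast at or above 50%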;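 further: temperature-sensitive mutant grown at 25 °C; plate controls were DMSO-treated mutant yeast for no effect and medium wells lacking yeast for full effect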
NLRP3 yeast inh – blocks the NALP3 inflammasome reconstituted in yeast. Yeast reconstituted NLRP3/ASC/caspase-1, beta-gal luminescence, 24 h. inhibition, % at 10 µM. 330,000 tested, 0.39% active. AID 2825;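 active means inhibition of 50% or more; inactive means inhibition below 50%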;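 further: plate controls were induced DMSO wells for no effect and uninduced yeast grown without galactose for full effect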
NALP1 yeast inh – NALP1 inhibition; inhibition, % at 10 µM; S. cerevisiae NALP1/ASC/caspase-1 growth, X-gal OD620, 72 h; 280,000 tested, 0.61% active; AID 2071; in the data active means inhibition mostly above about 24%, no sharp cut-off; inactive means mostly below about 32%
tim10-1 conf – tim10-1 yeast growth inhibition, confirmed. shares compounds with tim10-1 inh. inhibition, % at 20 µM. 7,400 tested, 56% active. S. cerevisiae tim10-1 ts strain growth, BacTiter-Glo, 24 h;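 active means inhibition of yeast growth at or above a set limit in either of two repeat tests at 20 µM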;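 further: tim10-1 mutant grown at permissive 25 °C to find synthetic lethal compounds; 0% = DMSO yeast wells and 100% = medium wells without yeast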
Starred values were filed as active, the others as inactive.

Results for COC(=O)c1c(Cc2ccccc2Cl)c[nH]c1C ?
tim10-1 inh: 41.0*; TIM10 inh: 9.8; tim23-1 inh: 28.4; NLRP3 yeast inh: 10.8; NALP1 yeast inh: 30.2; tim10-1 conf: 15.8

How did O=C(Nc1ccccc1N1CCOCC1)c1ccc2ccccc2n1 do in these assays?
tim10-1 inh: 40.9*; TIM10 inh: 15.3; tim23-1 inh: 25.6; NLRP3 yeast inh: 19.0; NALP1 yeast inh: 1.6; tim10-1 conf: 26.6

Results for COC(=O)c1c(NC(=O)CN2CCC3(O)CCCCC3C2c2ccccc2OC)sc(C)c1C (stereo not given) ?
tim10-1 inh: 40.0*; TIM10 inh: 33.7; tim23-1 inh: 31.2; NLRP3 yeast inh: -16.6; NALP1 yeast inh: -1.2; tim10-1 conf: 28.4

How did COc1ccc(/C=C/C(=O)c2ccccc2)c(OC)c1 do in these assays?
tim10-1 inh: 43.6*; TIM10 inh: 22.4; tim23-1 inh: 20.0; NLRP3 yeast inh: 9.0; NALP1 yeast inh: -0.3; tim10-1 conf: 25.4

How did CCn1c(C)nc2cc(C(=O)N/N=C/c3cccc(O)c3O)ccc21 do in these assays?
tim10-1 inh: 12.5; TIM10 inh: -2.3; tim23-1 inh: -17.2; NLRP3 yeast inh: 11.8; NALP1 yeast inh: 8.9

How did O=C(NC(=S)NCc1cccnc1)c1cccc2ccccc12 do in these assays?
tim10-1 inh: 4.8; TIM10 inh: 15.6; tim23-1 inh: 11.2; NLRP3 yeast inh: -0.9; NALP1 yeast inh: -2.0

How did COc1ccc2cc(CCNC(=O)c3c(-c4ccccc4Cl)noc3C)c(=O)[nH]c2c1 do in these assays?
tim10-1 inh: 40.7*; TIM10 inh: 7.9; tim23-1 inh: 12.1; NLRP3 yeast inh: 14.1; tim10-1 conf: 11.2

How did Cc1sc2nc(-c3ccco3)oc(=O)c2c1C do in these assays?
tim10-1 inh: 41.6*; TIM10 inh: 21.4; tim23-1 inh: 36.0; NLRP3 yeast inh: 14.0; NALP1 yeast inh: 24.9; tim10-1 conf: 29.3

What do the screens show for `CCOC(=O)c1c(C=O)c(C)n(Cc2ccccc2)c1C`?
tim10-1 inh: 27.9; TIM10 inh: 25.7; tim23-1 inh: 22.5; NLRP3 yeast inh: 7.9; NALP1 yeast inh: 17.3

Results for CCN1CCN(C(=O)c2ccc3c(c2)N(Cc2ccc(C)cc2)CCS3)CC1 ?
tim10-1 inh: 21.1; TIM10 inh: 3.3; tim23-1 inh: 7.5; NLRP3 yeast inh: 14.3; NALP1 yeast inh: 21.7

Results for COc1cc(C(=O)NC(=S)Nc2ccccc2N2CCCC2)cc(OC)c1OC ?
tim10-1 inh: 50.6*; TIM10 inh: 34.1; tim23-1 inh: 27.5; NLRP3 yeast inh: 5.4; NALP1 yeast inh: -6.6; tim10-1 conf: 12.9

How did CC(C)(C)C(=O)Nc1cc(C(F)(F)F)ccc1N1CCOCC1 do in these assays?
tim10-1 inh: 9.6; TIM10 inh: 4.2; tim23-1 inh: 2.8; NLRP3 yeast inh: -0.3; NALP1 yeast inh: 11.0

How did CCCOc1ccccc1/C=C1\SC(N2CCCCC2)=NC1=O do in these assays?
tim10-1 inh: 42.0*; TIM10 inh: 16.6; tim23-1 inh: 43.1; NLRP3 yeast inh: 34.6; NALP1 yeast inh: 18.2; tim10-1 conf: 33.3*

How did Cc1cc(C)n2c(SCc3ccccc3Cl)nnc2n1 do in these assays?
tim10-1 inh: 42.8*; TIM10 inh: -1.8; tim23-1 inh: 30.9; NLRP3 yeast inh: 22.8; NALP1 yeast inh: -11.4; tim10-1 conf: 17.3

What do the screens show for `Cc1ccc2nc(C)c(C(=O)N/N=C/c3cccc([N+](=O)[O-])c3)cc2c1`?
tim10-1 inh: 46.8*; TIM10 inh: 39.8; tim23-1 inh: 29.8; NLRP3 yeast inh: 1.0; NALP1 yeast inh: 10.4; tim10-1 conf: 44.5*

How did COc1cccc(CNc2ccc(N3CCCCC3)cc2)c1OC do in these assays?
tim10-1 inh: 10.1; TIM10 inh: 11.7; tim23-1 inh: 15.0; NLRP3 yeast inh: 20.9; NALP1 yeast inh: 10.7

Results for Cc1ccc(-n2ncc3c(NCc4cccnc4)ncnc32)cc1C ?
tim10-1 inh: 43.4*; TIM10 inh: 23.9; tim23-1 inh: 11.3; NLRP3 yeast inh: 17.4; NALP1 yeast inh: 28.2; tim10-1 conf: -10.2

Results for Cc1nc2ccccc2c2oc(C(=O)NCC3COc4ccccc4O3)cc12 (stereo not given) ?
tim10-1 inh: 40.6*; TIM10 inh: 5.5; tim23-1 inh: 29.8; NLRP3 yeast inh: 24.0; NALP1 yeast inh: 16.7; tim10-1 conf: 9.6

Results for Cc1ccc(S(=O)(=O)NCC(C)n2nc(C)cc2C)cc1 (stereo not given) ?
tim10-1 inh: -3.3; TIM10 inh: 3.8; tim23-1 inh: -2.8; NLRP3 yeast inh: 0.6; NALP1 yeast inh: 16.3

What do the screens show for `CCc1nc(Nc2ccncc2)c2oc3ccccc3c2n1`?
tim10-1 inh: 5.8; TIM10 inh: 6.1; tim23-1 inh: -2.3; NLRP3 yeast inh: -3.3; NALP1 yeast inh: 6.7

How did COc1cc(C2Nc3cccc4cccc(c34)N2)ccc1OC(C)=O do in these assays?
tim10-1 inh: 41.3*; TIM10 inh: 37.2; tim23-1 inh: 29.2; NLRP3 yeast inh: 3.8; NALP1 yeast inh: 9.2; tim10-1 conf: 38.7*

What do the screens show for `COc1ccc(Nc2ccccc2N)cc1`?
tim10-1 inh: 47.2*; TIM10 inh: 26.5; tim23-1 inh: 36.0; NLRP3 yeast inh: 39.1; NALP1 yeast inh: -6.3; tim10-1 conf: 24.1

What do the screens show for `Cc1ccc(Cn2c(=S)[nH]c3ccc(N4CCOCC4)cc3c2=O)o1`?
tim10-1 inh: 45.5*; TIM10 inh: 15.4; tim23-1 inh: 13.6; NLRP3 yeast inh: 5.8; NALP1 yeast inh: 9.9; tim10-1 conf: 22.1

How did Cc1ccc(S(=O)(=O)NCCC(c2ccccc2)c2ccco2)cc1 (stereo not given) do in these assays?
tim10-1 inh: -18.6; TIM10 inh: -8.0; tim23-1 inh: 37.4; NLRP3 yeast inh: -0.9; NALP1 yeast inh: 10.8

Results for O=C(CCCCC(=O)NC1CCCC1)NC1CCCC1 ?
tim10-1 inh: 2.8; TIM10 inh: -2.1; tim23-1 inh: 3.0; NLRP3 yeast inh: 3.7; NALP1 yeast inh: 26.7

Results for O=C(COC(=O)CNC(=O)c1ccc(Cl)cc1Cl)NC1CCCCCCC1 ?
tim10-1 inh: 17.9; TIM10 inh: 10.2; tim23-1 inh: 17.7; NLRP3 yeast inh: -1.9

Results for Cc1cc(C(F)F)n2nc(C(=O)Nc3sc4c(c3C#N)CCC4)nc2n1 ?
tim10-1 inh: 42.1*; TIM10 inh: 12.1; tim23-1 inh: 27.7; NLRP3 yeast inh: -7.5; NALP1 yeast inh: 14.4; tim10-1 conf: 35.0*

How did O=C(/C=C/c1cccnc1)c1ccc(F)c(F)c1 do in these assays?
tim10-1 inh: 40.1*; TIM10 inh: 17.8; tim23-1 inh: 33.2; NLRP3 yeast inh: 21.1; NALP1 yeast inh: 19.5; tim10-1 conf: 26.5

Results for CCOc1ccc(C(OC(=O)c2ccco2)C(=O)NCc2ccc(C)cc2)cc1 (stereo not given) ?
tim10-1 inh: 42.7*; TIM10 inh: -8.6; tim23-1 inh: 23.4; NLRP3 yeast inh: -5.5; NALP1 yeast inh: -3.2; tim10-1 conf: 12.2
